HEK293 cAMP cs: raises cAMP in parental HEK293 cells, TSHR agonist counter-screen; parental HEK293 CNG cAMP sensor, membrane potential fluorescence; Potency, µM (top dose mostly 57.1 µM), usual class: activators; actives 2.5% (n = 73,000); AID 938; also: nearly all actives have a fitted effect of over 55% in size
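Parental HEK 293 cells stably expressing a modified CNG channel (no TSHR) report cAMP rise as membrane depolarization. Membrane potential dye with 100 uM RO 20-1724 was loaded for 60 min at room temperature, then compound added for 30 min; fluorescence read at 590 nm.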
Tau filament bind: binders of human tau filaments | recombinant tau filaments, thioflavin S fluorescence, 15 h; filaments grown with octadecylsulfate alongside compound | actives 2% (n = 71,000) | AID 596 | Potency, µM (highest dose often 57.1 µM) | P10636;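 also: actives lower thioflavin S fluorescence by blocking filaments or displacing dye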
Target sequence (P10636 whole entry, looked up): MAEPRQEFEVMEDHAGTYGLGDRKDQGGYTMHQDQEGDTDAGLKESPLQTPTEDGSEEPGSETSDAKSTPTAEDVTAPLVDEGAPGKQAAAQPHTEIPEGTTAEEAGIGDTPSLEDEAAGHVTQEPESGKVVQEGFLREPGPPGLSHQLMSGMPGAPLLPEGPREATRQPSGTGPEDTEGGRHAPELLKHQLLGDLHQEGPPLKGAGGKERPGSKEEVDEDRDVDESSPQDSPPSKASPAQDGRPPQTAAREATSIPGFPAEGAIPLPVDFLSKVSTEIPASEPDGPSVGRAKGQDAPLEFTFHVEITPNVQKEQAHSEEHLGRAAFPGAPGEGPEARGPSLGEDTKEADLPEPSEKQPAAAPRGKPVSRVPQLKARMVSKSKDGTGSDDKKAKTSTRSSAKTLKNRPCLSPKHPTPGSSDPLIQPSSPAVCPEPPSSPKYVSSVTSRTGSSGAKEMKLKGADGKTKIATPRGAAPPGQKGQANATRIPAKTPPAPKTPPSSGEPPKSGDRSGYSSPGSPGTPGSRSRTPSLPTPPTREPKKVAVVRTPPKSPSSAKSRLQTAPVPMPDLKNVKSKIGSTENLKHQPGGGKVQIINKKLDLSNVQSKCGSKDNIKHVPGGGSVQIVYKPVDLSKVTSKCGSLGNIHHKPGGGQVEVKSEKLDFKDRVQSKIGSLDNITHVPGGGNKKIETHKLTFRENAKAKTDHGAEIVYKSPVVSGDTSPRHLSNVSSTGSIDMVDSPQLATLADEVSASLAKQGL
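ThS-based fibril read: tau 1 uM final, inducer ODS 30 uM final, 37 C for 15 h, ex 450/em 510 nm.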
Hsp90 Hop PPI: changes Hsp90-Hop TPR2A binding signal, up or down; AlphaScreen TPR2A-His6 binding biotin-Hsp90 C-terminal peptide; Potency, µM (series often up to 57 µM); actives 0.44% (n = 71,000); active = well fitted curve in either direction with a large enough effect; inconclusive = small, poorly fitted or top-dose-only effect, or another doubt
TSHR agonist: activates the human thyroid stimulating hormone receptor; HEK293-CNG-TSHR cells (CNG channel as cAMP sensor), membrane potential dye, cAMP; Potency, µM (top dose mostly 57.1 µM), most hits filed as activators; actives 0.48% (n = 73,000); AID 926; active = well fitted activation curve with a large enough effect in the main read-out, with a control signal flat, not every such curve was filed as active; inconclusive = small, poorly fitted or top-dose-only effect, or a change in a side signal; inactive = no such curve, though single readings can be large or run the other way; reference of the percent scale not stated here;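 also: the control signal comes from parental cells without the receptor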
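HEK 293 cells stably expressing TSHR and a cAMP-gated CNG channel; parental CNG-only cells as counterscreen. Cells preloaded 60 min with membrane potential dye plus 100 uM RO 20-1724, then compound 30 min; fluorescence read at 590 nm.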
Pol III holo inh: blocks replication by bacterial DNA polymerase III holoenzyme; actives 0.25% (n = 71,000); reconstituted DNA polymerase III holoenzyme replication, biochemical; Potency, µM (top dose mostly 57.1 µM)
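Reconstituted *E. coli* holoenzyme (0.35 nM Pol III, 1 nM beta, 154 nM SSB, 2 nM primase) was preincubated with compound for 15 min at RT. Synthesis on 1.4 nM ssM13Gori ran 35 min, then was stopped with PicoGreen/EDTA and read as dsDNA fluorescence.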
Each line names hits and unclear results; the compound was inactive in the other large screens; ! = not active in a repeat. Most compounds without a hit are left out; they make up all but 5.1% or so of the library. Unless noted, calls follow the shape of the dose curve; as a rule, active = well fitted curve in the direction sought with a large enough effect; inconclusive = small, poorly fitted or top-dose-only effect, or another doubt; inactive = no such curve, though single readings can be large; an effect the other way counts as inactive or inconclusive.

Cc1cccc(OCCCCc2c(C)n[nH]c2C)c1C	Tau filament bind 16µM
O=c1c(CCc2ccccc2)nc2cnc(Oc3ccccc3)nc2n1C[C@H]1CCCO1	HEK293 cAMP cs inconclusive, TSHR agonist inconclusive
O=C(O)c1ccc(N[C@H](c2ccccc2)c2ccc3cccnc3c2O)cc1	none
O=C1Nc2ccc(I)cc2/C1=C/c1cc(Br)c(O)c(Br)c1	Tau filament bind 1µM, Hsp90 Hop PPI inconclusive, TSHR agonist inconclusive
N#C/C(=C\NC(=S)c1ccncc1)c1nc2ccccc2s1	none
CCNc1ncc2nc(-c3ccc(OC)cc3)c(=O)n(-c3ccc(OC)cc3)c2n1	HEK293 cAMP cs 32µM, TSHR agonist inconclusive
COc1ccc(N2CCN(CCCNC(=O)CC3Oc4ccc(C)cc4NC3=O)CC2)cc1 (stereo not drawn)	Tau filament bind 25µM
COc1ccc(-n2c(=O)c(-c3ccc(Cl)cc3)nc3cnc(N4CCNCC4)nc32)cc1	Tau filament bind 4µM
Cc1ccc(Cc2c(C)nc3nc(SCC(=O)NCc4ccco4)nn3c2C)cc1	HEK293 cAMP cs 16µM, TSHR agonist inconclusive
O=c1c(-c2cc(F)cc(F)c2)nc2cnc(N3CCNCC3)nc2n1-c1ccccc1	Tau filament bind 4µM
CCC[C@@H]1C[C@@]1(CCC)C(NP(=O)(c1ccccc1)c1ccccc1)c1ccc(Cl)cc1 (stereo partly drawn)	HEK293 cAMP cs 13µM, TSHR agonist inconclusive
COc1ccc(Nc2cc(C(=O)NCCCN3CCN(C)CC3)c3ccccc3n2)cc1OC	HEK293 cAMP cs inconclusive, Tau filament bind 16µM, TSHR agonist inconclusive
C[C@H](NC(=O)/C(C#N)=C/c1ccc(O)c(O)c1)c1ccccc1	HEK293 cAMP cs inconclusive, Tau filament bind inconclusive, Hsp90 Hop PPI 7.9µM!, TSHR agonist inconclusive
Cn1c(=O)c2[nH]c(COCc3nc4c([nH]3)c(=O)n(C)c(=O)n4C)nc2n(C)c1=O	none
Cc1cccc(C(=O)O)c1C[C@H]1NCC[C@H]2c3ccccc3N[C@@H]12	none
O=C(Nc1ccc2c(c1)OCO2)c1cc2ncc(Br)cn2n1	Tau filament bind 25µM
O=C(Nc1ccccc1)c1cccc(-c2nnc(-c3ccccc3)o2)c1	HEK293 cAMP cs 32µM, TSHR agonist inconclusive
C[C@H](CC(=O)O)C(C(=O)O)C(=O)O	none
O=C(c1ccc2c(c1)OCO2)N1CCN(c2ccccc2)CC1	HEK293 cAMP cs 16µM, TSHR agonist inconclusive
CCCCNC(=O)c1ccc2nc(-c3ccco3)c(-c3ccco3)nc2c1	Tau filament bind inconclusive, Hsp90 Hop PPI inconclusive, Pol III holo inh 16µM
Cc1ccc(-n2ncc3c(=O)[nH]c(SCC(=O)N4CCN(c5ccccc5)CC4)nc32)cc1	HEK293 cAMP cs inconclusive, TSHR agonist inconclusive
CCOC(=O)C(NC(=O)c1ccc(OC)cc1)(OCC1(CC)COC1)C(F)(F)F (stereo not drawn)	TSHR agonist 7.9µM
Cn1c(=O)c(-c2cc(F)cc(F)c2)nc2cnc(Oc3cccc(Cl)c3)nc21	Tau filament bind 10µM
O=C(COC(=O)CCOc1ccccc1)NCc1ccco1	none
COc1ccc2noc3c2c1C(=O)c1ccccc1-3	Hsp90 Hop PPI inconclusive
Cc1cc(C)nc(Nc2ccc(N3CCOCC3)cc2)n1	Tau filament bind inconclusive, Hsp90 Hop PPI inconclusive
O=c1c(-c2ccc(Cl)cc2)nc2cnc(N3CCNCC3)nc2n1-c1ccccc1	Tau filament bind 3.2µM
CCOC(=O)c1c(C)n(CC(O)c2ccccc2)c2ccc(O)cc12 (stereo not drawn)	TSHR agonist 25µM
COC(=O)NC(c1cccc(C)c1)[C@]1(C(C)=O)CCOC1=O (stereo partly drawn)	none (no result: Tau filament bind, Hsp90 Hop PPI, Pol III holo inh)
CCCCNc1nc(C)nc2c1nc(-c1ccccc1)n2CC(C)(C)CN(C)C	HEK293 cAMP cs 32µM, TSHR agonist inconclusive
CC(C)n1c2ccccc2c2nc3ccccc3nc21	HEK293 cAMP cs inconclusive, Hsp90 Hop PPI 32µM, TSHR agonist inconclusive
O=c1cc(-c2ccccc2)oc2cc(O)c(O)c(O)c12	Tau filament bind 4µM, Hsp90 Hop PPI inconclusive
Cc1cccc(OCCCCCn2ccnc2)c1C	HEK293 cAMP cs 32µM, TSHR agonist inconclusive
Cc1nn(-c2ccccc2)c2[nH]c(=O)c(CNc3ccc(N4CCOCC4)cc3)cc12	Tau filament bind 20µM, Hsp90 Hop PPI inconclusive
COC(=O)[C@@H]1C[C@H]1[C@@H](NC(=O)Oc1ccc(F)cc1)c1ccccc1	HEK293 cAMP cs 10µM, TSHR agonist inconclusive
Cc1ccc2cc3c(N)c(C(=O)N4CCOCC4)sc3nc2c1	none
COc1ccc(OC)c(NC(=O)C2CC(C)=C(C)CC2C(=O)O)c1 (stereo not drawn)	none
NCC(=O)NC1(C(=O)O)CCCC1	TSHR agonist inconclusive
CS(=O)(=O)N1CCC2(CCCN(c3ncccn3)C2)CC1	none
COc1ncc2nc(C)c(=O)n(Cc3ccc(F)cc3)c2n1	HEK293 cAMP cs inconclusive, TSHR agonist inconclusive
CCOc1ccc2[nH]c(=O)c(=O)[nH]c2c1	Tau filament bind 10µM
Cc1ccnc(NC(=O)C2CCN(S(=O)(=O)c3cccc4nsnc34)CC2)c1	none
COc1cc(-c2nnc(SCc3ccccc3Cl)o2)cc(OC)c1OC	HEK293 cAMP cs inconclusive, TSHR agonist inconclusive
COc1ccc(-c2nc3cnc(N4CCN(C)CC4)nc3n(CCc3ccccc3)c2=O)cc1	none
CCCC[C@@H]1C[C@H]1C(NC(=O)c1ccco1)c1ccc(-c2ccccc2)cc1 (stereo partly drawn)	none
Cn1c(=O)c(-c2ccc(Cl)cc2)nc2cnc(Nc3ccccc3)nc21	none
O=C(O)c1ccccc1NS(=O)(=O)c1cccc2ccccc12	none (no result: Tau filament bind, Hsp90 Hop PPI, Pol III holo inh)
CCC[C@@H]1C[C@@]1(CCC)C(NC(=O)c1cccs1)c1ccc(Cl)cc1 (stereo partly drawn)	HEK293 cAMP cs inconclusive, Hsp90 Hop PPI inconclusive, TSHR agonist inconclusive
CC(C)CN1CCC2(CC1)CCN(S(=O)(=O)c1ccccc1)CC2	none
COc1cc(NC(=O)c2ccccc2)cc(OC)c1	Tau filament bind 10µM
CN(C)Cc1ccccc1-c1cc(NCc2ccccc2)ncn1	HEK293 cAMP cs inconclusive, TSHR agonist inconclusive
Cc1cc(N)n2ncc(-c3cccc(Br)c3)c2n1	Tau filament bind 1.6µM
O=C(CSc1nnc(-c2ccc(Cl)s2)o1)N1CCc2ccccc21	none
Fc1cccc(-n2c(-c3ccco3)nc3nc4ccccc4nc32)c1	none
Cc1ccc(S(=O)(=O)N2CCN(C)CC2)cc1-c1nnc2c3ccccc3c(C)nn12	TSHR agonist 4µM
COc1ccc(-n2c(=O)c(-c3cccs3)nc3cnc(Oc4ccccc4)nc32)cc1	none

Screening results as filed in PubChem BioAssay.
